# Compounds without any hit were thinned out: in the full panel of roughly 83,000, 20% have a hit.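 Values shown are percent growth following 48 h exposure of cells in 96-well plates to a single concentration of compound; below 10 was considered active.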 A number with no mark means an inactive call. The source made the active and inactive calls.
# Experiments:
# Experiment in all cases: NCI-60 one-dose screen, 48 h (100 = growth as untreated, 0 = no growth, -100 = all killed)
# [1] = system: DU-145 prostate; settings: 10 µM unless noted
# [2] = system: K-562 leukemia; settings: 10 µM unless noted
# [3] = system: MALME-3M melanoma; settings: 10 µM unless noted
# [4] = system: MDA-MB-231 breast; settings: 10 µM unless noted
# [5] = system: RXF 393 renal; settings: 10 µM unless noted
# [6] = system: SF-268 CNS; settings: 10 µM unless noted
# [7] = system: SF-295 CNS; settings: 10 µM unless noted
# [8] = system: SF-539 CNS; settings: 10 µM unless noted
# [9] = system: UACC-257 melanoma; settings: 10 µM unless noted
# [10] = system: M14 melanoma; settings: 10 µM unless noted
# [11] = system: HCT-15 colon; settings: 10 µM unless noted
# [12] = system: SNB-75 CNS; settings: 10 µM
# [13] = system: SNB-19 CNS; settings: 10 µM unless noted
# [14] = system: U251 CNS; settings: 10 µM unless noted
# [15] = system: PC-3 prostate; settings: 10 µM unless noted
# [16] = system: SK-MEL-5 melanoma; settings: 10 µM unless noted
# [17] = system: UACC-62 melanoma; settings: 10 µM unless noted
# [18] = system: LOX IMVI melanoma; settings: 10 µM unless noted
# [19] = system: SK-MEL-28 melanoma; settings: 10 µM unless noted
# [20] = system: HT29 colon; settings: 10 µM unless noted
Structure (SMILES),growth [1],growth [2],growth [3],growth [4],growth [5],growth [6],growth [7],growth [8],growth [9],growth [10],growth [11],growth [12],growth [13],growth [14],growth [15],growth [16],growth [17],growth [18],growth [19],growth [20] [%]
COc1ccccc1CNCCCN1C(=O)c2ccc3c4c(ccc(c24)C1=O)C(=O)N(CCCNCCCCNCCCN)C3=O,-92.6% (active),-15.1% (active),-91.8% (active),15%,-66.8% (active),1.6% (active),1.52% (active),-55.9% (active),-91.1% (active),-70.8% (active),-32.1% (active),-79.7% (active),-31.1% (active),-51.8% (active),-1.44% (active),-99.3% (active),-52% (active),1.41% (active),-75.7% (active),–
Cc1nc2ncccc2nc1Nc1ccc(S(=O)(=O)Nc2cncs2)cc1,107%,109%,103%,84%,112%,98.2%,107%,106%,101%,99.6%,115%,–,111%,97.7%,–,101%,88.8%,83.5%,110%,101
C/C(=C\c1ccc(OCC(=O)O)c(Cl)c1Cl)[N+](=O)[O-],108%,88%,135%,113%,136%,95.2%,116%,103%,90.4%,102%,97.4%,103%,115%,96.4%,92%,109%,114%,92.1%,118%,–
Cc1ccc(Nc2nnc(-c3ccc(Cl)cc3)o2)c(C)c1,93.5%,24.8%,62.1%,76.3%,93.8%,90.3%,80.7%,79%,87.8%,57.6%,44.7%,78.7%,95.8%,83.8%,92.1%,92.7%,70.8%,75.9%,76.8%,–
Cc1ccc(S(=O)(=O)C2=C3C(=C(c4ccccc4)c4ccccc43)CN(S(=O)(=O)c3ccc(C)cc3)C2)cc1,68.2%,18%,72%,48.8%,47.1%,45.3%,68.3%,74.1%,91%,70.7%,39%,56.1%,82.1%,38.4%,30.1%,81.9%,36.9%,-76.5% (active),88%,–
COc1ccc2c(c1)cn1c3ccc(OC)cc3[nH]c(=O)c21,-87.1% (active),-28.1% (active),42.1%,-86.9% (active),-82.2% (active),-14% (active),-84.9% (active),-84.9% (active),54.7%,-65.1% (active),-84.4% (active),59.1%,12.3%,-90.3% (active),-72.7% (active),4.14% (active),29.9%,-79.5% (active),61%,–
O=C(c1ccccc1)C1OC1c1ccc([N+](=O)[O-])cc1 (stereo not given),67.9%,32.6%,83.6%,78.4%,77.8%,79.2%,97%,96.5%,68.1%,48.2%,70.8%,70%,95.3%,64.8%,63.2%,52.7%,71.4%,29%,97.4%,–
CCN(CC)c1ccc(CNc2ccnc3ccccc23)cc1,70%,9.95% (active),49.5%,70.2%,71.7%,82.3%,51.4%,69.7%,36.2%,56.2%,58.6%,–,–,52.4%,42.4%,8.05% (active),76.4%,54.7%,80.4%,24.8
